# According to PubChem BioAssay (Tox21):
# Values without a mark were called inactive. Records with an inconclusive call do not appear. Entries that show only a call come without a potency. Calls of active or inactive are those of the source. Calls follow the shape of the dose curve; as a rule, active = well fitted curve in the direction sought with a large enough effect in the repeat runs; inconclusive = weak or mixed curves; inactive = no such curve, though single readings can be large; an effect the other way counts as inactive or inconclusive.
# Assays:
# [1] = qHTS RealTime-Glo MT Cell Viability Assay in HepG2 cells - 40 hour (AID 1224870); also: nearly all actives have a fitted effect of over 50% in size
# In short: (§1)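 HepG2 cells mixed with RealTime-Glo MT reagents (NanoLuc plus cell-permeant prosubstrate) were seeded at 600 cells/well, incubated 5 h at 37 C/5% CO2, then pinned with compounds in DMSO; nonlytic luminescence tracked viability during 40 h treatment.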
# [2] = A CellTox Green Cytotoxicity Assay to monitor cytotoxicity in HEK293 cells - 40 hour (AID 1224871); also: nearly all actives have a fitted effect of over 45% in size; also: potency is read from the fitted curve at half-maximal effect
# In short: (§2)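 Homogeneous no-lysis format: HEK293 cell suspension mixed with CellTox Green reagent, seeded, incubated 5 h at 37 C/5% CO2, then dosed by pintool with compound in DMSO.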
# [3] = qHTS RealTime-Glo MT Cell Viability Assay in HepG2 cells - 8 hour (AID 1224873); also: nearly all actives have a fitted effect of over 55% in size
# In short: as §1
# [4] = qHTS RealTime-Glo MT Cell Viability Assay in HEK293 cells - 40 hour (AID 1224874); details: RealTime-Glo luminescence; max response: hits give low values; also: nearly all actives have a fitted effect of over 50% in size; also: potency is read from the fitted curve at half-maximal effect
# In short: (§3)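 Measured as luminescence from the same continuously cultured HEK293 wells at successive time points (0, 8, 16, 24, 32, 40 h) after compound addition. Reagent present from seeding; dosing at 5 h; incubation 37 C.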
# [5] = A CellTox Green Cytotoxicity Assay to monitor cytotoxicity in HepG2 cells - 16 hour (AID 1224876); also: nearly all actives have a fitted effect of over 45% in size
# In short: (§4)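 Fluorescent DNA-binding dye, 600 HepG2 cells/well, 5 h preincubation then compound in DMSO; same plates read at 0–40 h, 37 C.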
# [6] = qHTS RealTime-Glo MT Cell Viability Assay in HepG2 cells - 32 hour (AID 1224877); also: nearly all actives have a fitted effect of over 55% in size
# In short: (§5)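 Real-time, nonlytic viability: 600 HepG2 cells/well mixed with NanoLuc enzyme plus prosubstrate; 5 h settle, compound (DMSO) added by pintool; luminescence monitored over 40 h at 37 C.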
# [7] = A CellTox Green Cytotoxicity Assay to monitor cytotoxicity in HepG2 cells - 40 hour (AID 1224879); also: nearly all actives have a fitted effect of over 40% in size; also: potency is read from the fitted curve at half-maximal effect
# In short: as §4
# [8] = qHTS RealTime-Glo MT Cell Viability Assay in HEK293 cells - 0 hour (AID 1224880); also: top concentration of the series differs between compounds; nearly all actives have a fitted effect of over 45% in size
# In short: as §3
# [9] = A CellTox Green Cytotoxicity Assay to monitor cytotoxicity in HepG2 cells - 0 hour (AID 1224882); also: nearly all actives have a fitted effect of over 35% in size
# In short: as §4
# [10] = A CellTox Green Cytotoxicity Assay to monitor cytotoxicity in HEK293 cells - 8 hour (AID 1224884); also: nearly all actives have a fitted effect of over 35% in size
# In short: as §2
# [11] = qHTS RealTime-Glo MT Cell Viability Assay in HepG2 cells - 16 hour (AID 1224885); also: nearly all actives have a fitted effect of over 50% in size
# In short: as §5
# [12] = qHTS RealTime-Glo MT Cell Viability Assay in HEK293 cells - 24 hour (AID 1224886); also: nearly all actives have a fitted effect of over 50% in size; also: potency is read from the fitted curve at half-maximal effect
# In short: (§6)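 Cells + reagent dispensed (600 cells/well, HEK293) → 5 h at 37 C/5% CO2 → 23 nL compound in DMSO pinned → 40 h at 37 C → luminescence read at 0, 8, 16, 24, 32, 40 h.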
# [13] = qHTS RealTime-Glo MT Cell Viability Assay in HepG2 cells - 0 hour (AID 1224889); also: nearly all actives have a fitted effect of over 50% in size
# In short: as §5
# [14] = A CellTox Green Cytotoxicity Assay to monitor cytotoxicity in HEK293 cells - 24 hour (AID 1224875); also: series mostly up to about 77 µM; nearly all actives have a fitted effect of over 45% in size
# In short: as §2
# [15] = A CellTox Green Cytotoxicity Assay to monitor cytotoxicity in HepG2 cells - 24 hour (AID 1224878); also: nearly all actives have a fitted effect of over 45% in size
# In short: as §4
# [16] = A CellTox Green Cytotoxicity Assay to monitor cytotoxicity in HEK293 cells - 32 hour (AID 1224881); also: nearly all actives have a fitted effect of over 40% in size
# In short: as §2
# [17] = qHTS RealTime-Glo MT Cell Viability Assay in HEK293 cells - 8 hour (AID 1224887); also: nearly all actives have a fitted effect of over 50% in size; also: potency is read from the fitted curve at half-maximal effect
# In short: as §3
# [18] = A CellTox Green Cytotoxicity Assay to monitor cytotoxicity in HEK293 cells - 16 hour (AID 1224888); also: nearly all actives have a fitted effect of over 35% in size
# In short: as §2
# [19] = A CellTox Green Cytotoxicity Assay to monitor cytotoxicity in HepG2 cells - 32 hour (AID 1224883); also: nearly all actives have a fitted effect of over 50% in size
# In short: as §4
# [20] = qHTS RealTime-Glo MT Cell Viability Assay in HEK293 cells - 16 hour (AID 1224872)
# In short: as §6
structure (smiles),measurement,setting,value
COc1ccc2nc(NC(=O)Nc3ccccc3)sc2c1,Potency,[1],inactive
same,Potency,[2],26.8 µM (active)
same,outcome,[3],inactive
same,Potency,[4],6.01 µM (active)
same,Potency,[5],inactive
same,Potency,[6],inactive
same,Potency,[7],4.25 µM (active)
same,outcome,[8],inactive
same,Potency,[9],inactive
same,Potency,[10],inactive
same,outcome,[11],inactive
same,Potency,[12],4.77 µM (active)
same,Potency,[13],inactive
CCOc1ccc(NC(N)=O)cc1,Potency,[1],inactive
same,Potency,[2],inactive
same,outcome,[3],inactive
same,max response,[4],4.66%
same,Potency,[14],inactive
same,Potency,[5],inactive
same,Potency,[6],inactive
same,Potency,[15],inactive
same,Potency,[7],inactive
same,outcome,[8],inactive
same,Potency,[16],inactive
same,Potency,[9],inactive
same,Potency,[10],inactive
same,outcome,[11],inactive
same,Potency,[12],inactive
same,Potency,[17],inactive
same,Potency,[18],inactive
same,Potency,[13],inactive
CN1[C@@H]2CC[C@H]1CC(OC(=O)c1c[nH]c3ccccc13)C2 (stereo not given in full),Potency,[1],inactive
same,Potency,[2],inactive
same,outcome,[3],inactive
same,Potency,[14],inactive
same,Potency,[5],inactive
same,Potency,[6],inactive
same,Potency,[7],inactive
same,outcome,[8],inactive
same,Potency,[16],inactive
same,Potency,[9],inactive
same,Potency,[19],inactive
same,Potency,[10],inactive
same,outcome,[11],inactive
same,Potency,[17],inactive
same,Potency,[13],inactive
Nc1ccc(Oc2ccc(N)c(N)c2)cc1,Potency,[1],inactive
same,Potency,[2],inactive
same,Potency,[14],inactive
same,Potency,[6],inactive
same,outcome,[8],inactive
same,Potency,[16],inactive
same,Potency,[9],inactive
same,Potency,[10],inactive
same,Potency,[18],inactive
Cc1c(-c2ccccc2)oc2c(C(=O)OCCN3CCCCC3)cccc2c1=O,Potency,[1],inactive
same,Potency,[2],inactive
same,outcome,[3],inactive
same,Potency,[14],inactive
same,Potency,[5],inactive
same,Potency,[6],inactive
same,Potency,[15],inactive
same,outcome,[8],inactive
same,Potency,[16],inactive
same,Potency,[9],inactive
same,Potency,[10],inactive
same,outcome,[11],inactive
same,Potency,[17],19 µM (active)
same,Potency,[18],inactive
same,Potency,[13],inactive
FC(F)(F)C(Cl)(Cl)Cl,Potency,[1],inactive
same,Potency,[2],inactive
same,outcome,[3],inactive
same,max response,[4],6.41%
same,Potency,[14],inactive
same,Potency,[6],inactive
same,Potency,[15],inactive
same,outcome,[8],inactive
same,Potency,[16],inactive
same,Potency,[9],inactive
same,Potency,[19],inactive
same,Potency,[10],inactive
same,outcome,[11],inactive
same,Potency,[17],inactive
same,Potency,[18],inactive
same,Potency,[13],inactive
O=C(O)C(=O)Cc1c[nH]c2ccccc12,Potency,[1],inactive
same,Potency,[2],inactive
same,outcome,[3],inactive
same,max response,[4],2.14%
same,Potency,[14],inactive
same,Potency,[5],inactive
same,Potency,[6],inactive
same,Potency,[15],inactive
same,outcome,[8],inactive
same,Potency,[16],inactive
same,Potency,[9],inactive
same,Potency,[19],inactive
same,Potency,[10],inactive
same,outcome,[11],inactive
same,Potency,[12],inactive
same,Potency,[17],inactive
same,Potency,[18],inactive
O=C1Nc2ccc([N+](=O)[O-])cc2C1=O,Potency,[1],inactive
same,Potency,[2],inactive
same,outcome,[3],inactive
same,Potency,[14],inactive
same,Potency,[5],inactive
same,Potency,[6],inactive
same,Potency,[15],inactive
same,Potency,[7],inactive
same,Potency,[16],inactive
same,Potency,[9],inactive
same,Potency,[10],inactive
same,outcome,[11],inactive
same,Potency,[18],inactive
same,Potency,[13],inactive
C1CCOC1,Potency,[1],inactive
same,Potency,[2],inactive
same,outcome,[3],inactive
same,Potency,[14],inactive
same,Potency,[5],inactive
same,Potency,[6],inactive
same,Potency,[15],inactive
same,Potency,[7],inactive
same,outcome,[8],inactive
same,Potency,[16],inactive
same,Potency,[9],inactive
same,Potency,[19],inactive
same,Potency,[10],inactive
same,outcome,[11],inactive
same,Potency,[12],inactive
same,Potency,[17],inactive
same,Potency,[18],inactive
same,Potency,[13],inactive
COc1ccc(Nc2ccc(OC)cc2)cc1,Potency,[1],inactive
same,Potency,[2],inactive
same,outcome,[3],inactive
same,Potency,[4],28.1 µM (active)
same,Potency,[14],inactive
same,Potency,[5],inactive
same,Potency,[6],inactive
same,Potency,[7],inactive
same,Potency,[16],inactive
same,Potency,[9],inactive
same,Potency,[19],inactive
same,Potency,[10],inactive
same,outcome,[11],inactive
same,Potency,[17],14.1 µM (active)
same,Potency,[18],inactive
same,Potency,[13],inactive
CC(C)Nc1nc(N)nc(Cl)n1,Potency,[1],inactive
same,Potency,[20],inactive
same,outcome,[3],inactive
same,max response,[4],10.6%
same,Potency,[14],inactive
same,Potency,[5],inactive
same,Potency,[6],inactive
same,Potency,[15],inactive
same,Potency,[7],inactive
same,outcome,[8],inactive
same,Potency,[16],inactive
same,Potency,[9],inactive
same,Potency,[19],inactive
same,Potency,[10],inactive
same,outcome,[11],inactive
same,Potency,[12],inactive
same,Potency,[17],inactive
same,Potency,[18],inactive
same,Potency,[13],inactive
